HCMV antiviral: human cytomegalovirus inhibition. HFF cells, HCMV-luciferase reporter, 72 h; hits give low values. 410,000 tested, 4.5% active. AID 1259415. activity change, negative = inhibition, % at 57.5 µM; in the data active means activity change below about -60%; inconclusive means no clear call, values can overlap the other calls; inactive means above about -39%
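HFF cells seeded 16 h at 37C, treated with compounds, infected with luciferase-reporter HCMV at MOI 1 PFU/cell; luciferase read at 72 h post infection, normalized to buffer-only and Salinomycin controls.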
Sm TGR inh: inhibitors of Schistosoma mansoni thioredoxin glutathione reductase; Q962Y6; purified TGR, DTNB reduction, TNB absorbance 405 nm; Potency, µM (series often up to 114 µM), for inactives: at the top dose activity change, negative = inhibition, actives largely listed as inhibitors; 360,000 tested, 3% active; further: potency means the concentration at half of the fitted maximal effect; nearly all actives have a fitted effect of over 60% in size
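First, TGR (20 nM dispensed) and NADPH were mixed with compound. Second, a 15 min room-temperature incubation followed. Third, further NADPH and then DTNB were added to start the reaction. Finally, TNB absorbance was monitored kinetically.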
Pf growth 48h: inhibits P. falciparum growth in the first generation, 48 h | P. falciparum luciferase growth in erythrocytes, 48 h | 310,000 tested, 5.9% active | Potency, µM (series often up to 28.7 µM), without a hit: at the top dose activity change, negative = inhibition, actives largely listed as inhibitors; further: potency means the concentration at half of the fitted maximal effect
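Firefly luciferase activity from engineered P. falciparum reports growth; inhibitors lower the luminescent signal. Cultures contained 2% hematocrit erythrocytes at 0.1% final parasitemia.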
FBPA Giardia inh: inhibitors of Giardia lamblia fructose-1,6-bisphosphate aldolase; A8B2U2; purified Giardia FBPA; Potency, µM (doses to about 59.6 µM), for the others: at the top dose activity, negative = inhibition, usual class: inhibitors; 290,000 tested, 0.71% active; further: potency means the concentration at half of the fitted maximal effect; nearly all actives have a fitted effect of over 55% in size
Target sequence (A8B2U2 whole entry, looked up): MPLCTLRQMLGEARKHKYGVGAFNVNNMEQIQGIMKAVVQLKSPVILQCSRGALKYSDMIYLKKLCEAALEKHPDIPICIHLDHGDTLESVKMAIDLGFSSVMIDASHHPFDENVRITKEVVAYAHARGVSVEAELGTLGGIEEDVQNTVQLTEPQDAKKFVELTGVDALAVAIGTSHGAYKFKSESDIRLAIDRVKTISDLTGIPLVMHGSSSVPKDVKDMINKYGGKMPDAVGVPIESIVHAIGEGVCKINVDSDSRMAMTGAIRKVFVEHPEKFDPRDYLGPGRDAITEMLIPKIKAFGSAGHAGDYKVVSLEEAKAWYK
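Giardia FBPA (40 nM reagent) was preincubated 10 min at RT with compound (up to 57.5 uM final), then substrate plus GAPDH/TPI/NAD/arsenate coupling system with diaphorase/resazurin was added; resorufin fluorescence (525/598 nm) was read after 20 min.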
Pf growth 96h: P. falciparum growth inhibition at 96 hours | 320,000 tested, 6.9% active | P. falciparum luciferase reporter growth, 96 h | Potency, µM (top dose mostly 28.7 µM), inactives show at the highest dose activity change, negative = inhibition, most hits filed as inhibitors; further: potency means the concentration at half of the fitted maximal effect
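96 h incubation, 37 C, 5% CO2, of luciferase-reporter P. falciparum-infected RBCs (2% hematocrit, 0.05% parasitemia final) with test compounds; endpoint luminescence.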
Starred values were filed as active, the others as inactive; ? = inconclusive; . = not tested or not shown; [ ] = another dose, or the depositor's remark. An excerpt weighted towards active compounds, which were near 14% of everything screened. Unless noted, the call rests on the fitted dose curve; in most records, active means well fitted curve in the direction sought with a large enough effect; inconclusive means small, poorly fitted or top-dose-only effect, or another doubt; inactive means no such curve, though single readings can be large; an effect the other way counts as inactive or inconclusive. On the % scale 0 is the no-effect control and ±100 the full control effect.

SMILES	HCMV antiviral	Sm TGR inh	Pf growth 48h	FBPA Giardia inh	Pf growth 96h
O=C(NCc1ccccc1)c1c[nH]c2ccc(F)cc2c1=O	?	0.5%	?	-1.0%	?
COc1ccccc1C1CCN(Cc2ccccc2)CC1	-16.4	-17.6%	17.2%[0.00184 µM]	?	19.7%
CCOC(=O)c1c(C)oc(NC(=O)CCl)c1C(=O)OCC	-3.6	14.1µM*	21.7%	-12.8%	-14.6%
Cc1nn(CCc2nn[nH]n2)c2nc(-c3ccc(C4CCCCC4)cc3)cc(C(F)(F)F)c12	?	-21.3%	5.22µM*	-3.5%	?
COc1ccc(CNn2c(-c3ccccc3F)nc3ccccc3c2=O)cc1OC	-12.1	0.0%	-11.4%	-4.6%	?
O=C(c1cccnc1)N1N=C(c2cccs2)CC1c1ccc(F)cc1 (stereo unspecified)	-12.0	3.4%	0.0%	-10.0%	9.4%
CC1CCc2cc(F)cc3c(=O)c(C(=O)O)cn1c23 (stereo unspecified)	-71.0*	7.9%	7.0%	?	?
CC(=O)N1CCc2c(sc3nc(SCC(N)=O)n(-c4ccc(F)c(Cl)c4)c(=O)c23)C1	-3.3	-0.7%	.	.	.
O=C(NNS(=O)(=O)c1ccc2ccccc2c1)C1CCN(Cc2ccccc2)CC1	-107.3*	-1.1%	-7.0%	-1.7%	13.7%
CCCCCC(=O)O[C@]1(C(C)=O)CC[C@H]2[C@@H]3CCC4=CC(=O)CC[C@]4(C)[C@H]3CC[C@@]21C	-67.6*	-16.3%	1.04µM*	-11.7%	0.828µM*
O=C(O)c1ccc(Oc2cc(Oc3ccc(C(=O)O)cc3)cc([N+](=O)[O-])c2)cc1	3.1	3.0%	?	13.7%	?
CC(=O)O[C@H]1C=C[C@@H](NC(=O)OC(C)(C)C)C1	7.5	.	.	.	.
COc1ccc2c(c1)c1nnc(SCC(=O)N3CCCCC3C)nc1n2C (stereo unspecified)	24.0	25.8%	0.4%	3.4%	8.28µM*
CCCCCCCCCC(=O)O[C@H]1CC[C@H]2[C@@H]3CCC4=CC(=O)CC[C@]4(C)[C@H]3CC[C@]12C	.	.	12µM*	.	8.49µM*
O=C(C1CCCO1)N1CCN(Cc2c(O)ccc3ccccc23)CC1 (stereo unspecified)	41.5	0.501µM*	.	?	0.7%
COc1ccc(C(=O)c2sc3nc(C)cc(-c4cccs4)c3c2N)cc1OC	-60.9*	-5.8%	?	-0.8%	?
Cc1ccc(S(=O)(=O)Oc2ccc(/C=C3/N=C(c4ccccc4)OC3=O)cc2)cc1	0.9	0.4%	17.1%	14.0%	23.4%
Cc1cccc(NC(=O)CN(C)C(=O)C2CC2)c1C	-19.6	5.5%	-0.6%	.	3.8%
Cc1cc(=O)oc2c(CN3CCN(C)CC3)c(O)c(Cl)cc12	-102.0*	50.1µM*	9.1%	-19.0%	13.2%
CCOC(=O)c1c(/N=C/N(C)C)sc(/C=N/Nc2ccccc2)c1-c1ccccc1	2.5	-5.7%	14.7µM*	0.3%	10.4µM*
CC1CCN(S(=O)(=O)c2ccc(C(=O)Nc3nnc(C4CC4)o3)cc2)CC1	56.4	-0.3%	?	?	?
O=C(c1ccc(S(=O)(=O)N2CCCCCC2)cc1)N1CCN(Cc2ccccc2)CC1	-14.4	0.3%	?	.	?
COc1cc(SC)ccc1C(=O)Nc1ncc(C)s1	-82.0*	7.2%	339.2%	-19.5%	22.9%
COCCCNC(=O)CCn1c(=O)c2ccccc2n(CC(=O)Nc2c(C)cccc2C)c1=O	-0.9	-17.9%	8.2%	1.0%	9.28µM*
CCCCCOP(=O)(c1ccccc1)c1ccccc1	47.7	-0.1%	11.7µM*	1.1%	9.28µM*
SMILES	HCMV antiviral	Sm TGR inh	Pf growth 48h	FBPA Giardia inh	Pf growth 96h
CCCc1nc2c(C)cc(Br)cn2c1Cc1cccc(Cl)c1	67.8	.	.	.	.
Cc1noc(C)c1S(=O)(=O)N1Cc2ccccc2CC1C(=O)N(C)C (stereo unspecified)	-25.2	-19.6%	4.3%	.	22.4%
Cc1cccc2sc(N(CCCN3CCOCC3)C(=O)CS(=O)(=O)c3ccc(F)cc3)nc12	-1.7	1.9%	?	.	-25.3%
Cc1cccc2c1N(CCCOc1ccc(C(C)(C)C)cc1)C(=O)C2=O	.	0.8%	.	-12.2%	9.28µM*
Cc1nc(C2CCC3C4CCC5=CC(=O)CC[C@]5(C)C4CC[C@]23C)cs1 (stereo partly specified)	-91.2*	-0.7%	-6.5%	-0.9%	-13.0%
COc1cc(SC)ccc1C(=O)Nc1ccc(C)cc1	54.3	0.0%	-8.7%	-28.3%	?
CCOc1ccc(-c2nc3n(c(=O)c2C#N)CCCS3)cc1	-90.8*	0.3%	5.2%	9.7%	-6.2%
Cc1c(Cl)cccc1Nc1n[nH]c(=S)s1	-66.1*	.	.	.	.
COc1ccccc1NC(=S)NC(=O)/C=C/c1ccco1	-17.4	17.8µM*	2.5%	-13.7%	40.0%
N#Cc1c(Br)n(C2OC(CO)C(O)C2O)c2ncnc(N)c12 (stereo unspecified)	-94.9*	.	.	.	.
CC(C)Oc1ccc(CNC(=O)c2cnc3sc(N4CCCCC4)nn3c2=O)cc1	13.6	9.7%	.	.	.
Clc1ccc(C#Cc2cccnc2)cc1	30.8	-6.5%	45.8%	.	79.8%
CCOC(=O)c1c(/N=C/N(C)C)sc(C=O)c1-c1ccccc1	?	-12.0%	-20.3%	2.2%	1.4%
Cc1nnc(N/N=C/c2ccc(Br)cc2)n1N	71.1	-26.7%	80.7%	?	14.7µM*
Cc1ccccc1NC(=S)NC(=O)/C=C/c1ccco1	-15.6	6.31µM*	6.5%	-29.0%	56.5%
Cc1ccc(NC(=O)C2(S(=O)(=O)c3ccc(Cl)cc3)CC2)cc1	-35.5	3.8%	6.8%	-4.0%	42.9%
CCn1c(CNC(=O)C2CCCCC2)cc2ccccc21	33.0	6.0%	5.9%	-7.0%	9.28µM*
COc1cc(C2CC(=O)c3c([nH]c(C(=O)OCCOC(C)C)c3C)C2)cc(OC)c1OC (stereo unspecified)	-63.4*	-1.5%	7.38µM*	-1.2%	?
COCC1CCCN(C(=O)c2cc(COc3ccc4ncccc4c3)on2)C1 (stereo unspecified)	-85.0*	-0.9%	-19.2%	.	?
O=c1[nH]c(-c2ccccn2)nc(C(F)(F)F)c1Br	25.2	11.5%	5.86µM*	?	7.38µM*
COc1ccc(CN2C(=O)CC(=O)NC2=O)cc1	25.8	?	1.3%	10.9%	4.15µM*
Cc1ccccc1CN1CCc2c(OCC(=O)N3CCCc4ccccc43)cccc2C1=O	-61.6*	4.7%	?	-4.4%	14.7µM*
COc1ccc(-c2csc(NC(=O)C3CSC4(C)CCC(=O)N34)n2)c(OC)c1 (stereo unspecified)	-24.6	-1.1%	-26.6%	.	?
CCc1ccc(NC(=O)c2cc3nc(-c4ccc(C)cc4)cc(C(F)(F)F)n3n2)cc1	14.1	-7.2%	.	.	.
CCC(O)C1CCN(C(=O)c2cc(COc3ccc4ncccc4c3)on2)CC1 (stereo unspecified)	.	8.0%	1.5%	1.2%	-5.4%
COc1ccc(CN2CCN(C(=O)c3ccc(S(=O)(=O)N4CCCCCC4)cc3)CC2)cc1F	-77.4*	-19.1%	13.1µM*	.	?
CC(=O)OCC1OC(n2c(Br)nc3c(=O)[nH]c(N)nc32)C(OC(C)=O)C1OC(C)=O (stereo unspecified)	.	.	.	-6.2%	.
